# Results from PubChem BioAssay (Tox21).
# Inconclusive results are not listed. Where a call stands in place of a potency, no number is given. Calls of active or inactive are those of the source. Calls follow the shape of the dose curve; as a rule, active = well fitted cell-killing curve with a large enough effect in the repeat runs; inconclusive = weak or mixed curves; inactive = flat fitted curve, though single readings scatter.
# Assay: qHTS assay to identify small molecule antagonists of the estrogen receptor beta (ER-beta) signaling pathway - cell viability counter screen (AID 1259382); also: nearly all actives have a fitted effect of over 55% in size
# Details: ER-beta-UAS-bla HEK293T viability, CellTiter-Glo luminescence, 16 h; series mostly up to 92.4 µM
# Description: U.S. Tox21 Program National Center for Advancing Translational Sciences [NCATS] NIH Chemical Genomics Center [NCGC] U.S. Environmental Protection Agency [EPA] National Institutes of Environmental Health Sciences [NIEHS] National Toxicology Program [NTP] U.S. Food and Drug Administration [FDA] Tox21 Assay Overview: Estrogen receptor (ER), a nuclear hormone receptor, plays an important role in development, metabolic homeostasis and reproduction. Two subtypes of ER, ER-alpha and ER-beta, have similar expression patterns with some uniqueness in both types. Endocrine disrupting chemicals (EDCs) and their interactions with steroid hormone receptors like ER causes disruption of normal endocrine function. To identify the compounds that inhibit ER signaling, an ER-beta-UAS-bla GripTite cell line (Life Technologies, Madison, WI, USA) containing a beta-lactamase reporter gene under the control of an UAS response element was used to screen Tox21 10K compound library. The cytotoxicity of the Tox21 compound library against the ER-beta-bla cell line was tested in parallel by measuring the cell viability using CellTiter-Glo assay in the same wells.
# Tox21 Assay Protocol Summary: ER-beta-UAS-bla HEK293T cells were dispensed at 2,000 cells/4 uL of assay medium containing 2% charcoal stripped FBS per well into black wall/clear-bottom 1536-well plates using a Multidrop Combi (ThermoFisher Scientific, Waltham, MA) dispenser. After the assay plates were incubated at a 37C and 5% CO2 for 6 hr, 23 nL of compounds dissolved in DMSO, positive controls or DMSO only was transferred to the assay plate by a Pintool station (Kalypsys, San Diego, CA), followed by addition of 1 uL (1nM as final concentration) of 17-beta-estradiol (E2) in assay medium using a Flying Reagent Dispenser (FRD, Aurora Discovery, San Diego, CA). The plates were incubated at 37C and 5% CO2 for 16 hr. Then 1 uL of LiveBLAzer B/G FRET substrate was added using a Flying Reagent Dispenser, the plates were incubated at room temperature for 2 hours, and fluorescence intensity was measured by an Envision plate reader (PerkinElmer, Shelton, CT). For cell viability readout that measures cytotoxicity, 4 uL/well of CellTiter-Glo reagent was added into the assay plates using a FRD. After 30 min incubation at room temperature, the luminescence intensity in the plates was measured using a ViewLux (PerkinElmer) plate reader.
row,SMILES,Potency
1,OC[C@@H](O)[C@@H](O)[C@H](O)[C@H](O)CO,inactive
2,CC(=O)CCC(C)C,inactive
3,CCCCC/C(C=O)=C\c1ccccc1,inactive
4,Cn1cnc2c1c(=O)[nH]c(=O)n2C,inactive
5,CCCCCCCCOc1ccc(C(=O)c2ccccc2)c(O)c1,inactive
6,COc1ccc(C(=O)c2ccccc2)c(O)c1,inactive
7,C=CC(=O)NC(C)(C)CS(=O)(=O)O,inactive
8,CCCCCCCC(=O)OCC(O)CO (stereo not given),inactive
9,C[C@]12C=CC(=O)C=C1CC[C@@H]1[C@@H]2C(=O)C[C@@]2(C)[C@H]1CC[C@]2(O)C(=O)CO,inactive
10,COC(=O)c1ccc(C=O)cc1,inactive
11,CN/C(=C\[N+](=O)[O-])NCCSCc1ccc(CN(C)C)o1,inactive
12,CCCCNC(=O)NS(=O)(=O)c1ccc(N)cc1,inactive
13,CCCCCCCCCCCCCCCCCC(=O)OCC(O)CO (stereo not given),inactive
14,CCOC(=O)C(C)(C)Oc1ccc(Cl)cc1,inactive
15,CCCCCCCCCCCCCC(=O)OC(C)C,inactive
16,c1ccc2[nH]c(-c3cscn3)nc2c1,inactive
17,O=C(O)CCCCC1CCSS1 (stereo not given),inactive
18,NC(=O)NO,inactive
19,Cc1c(N(C)CS(=O)(=O)O)c(=O)n(-c2ccccc2)n1C,inactive
20,CC(O)COc1ccccc1 (stereo not given),inactive

row,SMILES,Potency
1,COC(=O)C1CCC(C(=O)OC)CC1 (stereo not given),inactive
2,CC1=NN(c2ccccc2)C(=O)C1,inactive
3,CC(C)Cc1ccc(C(C)C(=O)O)cc1 (stereo not given),inactive
4,Cc1c(N(C)C)c(=O)n(-c2ccccc2)n1C,inactive
5,Cc1cnc(NC(=O)C2=C(O)c3ccccc3S(=O)(=O)N2C)s1,inactive
6,CC(C)=CCC/C(C)=C/CO,inactive
7,O=C1CCCCCN1,inactive
8,O=C(OCc1ccccc1)c1ccccc1,inactive
9,CC1(C)O[C@@H]2[C@@H](CO[C@@]3(COS(N)(=O)=O)OC(C)(C)O[C@@H]23)O1,inactive
10,O=c1cc[nH]c(=O)[nH]1,inactive
11,O=C(O)CN(CC(=O)O)CC(=O)O,inactive
12,CC(=O)OC/C=C(C)/C=C/C=C(C)/C=C/C1=C(C)CCCC1(C)C,inactive
13,CC(C)(C)CC(C)(C)c1ccc(O)c(-n2nc3ccccc3n2)c1,inactive
14,Nc1ccc(N=Nc2ccccc2)c(N)n1,inactive
15,NC(N)=NC(N)=NCCc1ccccc1,inactive
16,Cc1cccc2ccccc12,inactive
17,CN(C)C=O,inactive
18,COc1ccc(O)cc1,inactive
19,COC1=CC(=O)C[C@@H](C)[C@]12Oc1c(Cl)c(OC)cc(OC)c1C2=O,inactive
20,O=[N+]([O-])c1ccc(O)cc1,inactive
